Screens: PubChem BioAssay, National Center for Advancing Translational Sciences (NCATS)
HEK cytotox: Cytotoxic Profiling in HEK 293 Cell Line of Diverse Libraries Using Quantitative High-Throughput Screening; HEK 293 viability, ATP luminescence (CellTiter-Glo), 48-72 h; hit rate 6.6% among 94,000; Potency, µM (series often up to 115 µM), for inactives: at the highest dose activity change, negative = cytotoxicity, hits mostly inhibitors; AID 1345083, 2018; also: % is scaled to controls: 0 for no effect and ±100 for the full control effect; nearly all actives have a fitted effect of over 60% in size
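HEK 293 cells seeded at 250 cells/well were exposed to compound for 48 or 72 hr at 37 degree Celsius. Viability taken as ATP content by CellTiter-Glo luminescence.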
NIH3T3 tox: Cytotoxic Profiling in NIH 3T3 Cell Line of Diverse Libraries Using Quantitative High-Throughput Screening; Potency, µM (titrated, usually from 96.7 µM), for the others: at the top dose activity change, negative = cytotoxicity, most hits filed as inhibitors; NIH 3T3 viability, CellTiter-Glo ATP luminescence, 48-72 h; hit rate 4.3% among 94,000; also: % is scaled to controls: 0 for no effect and ±100 for the full control effect; nearly all actives have a fitted effect of over 55% in size
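Cytotoxicity is measured as loss of cellular ATP: NIH 3T3 cells (400/well) are exposed to compound for 48 or 72 hr at 37 °C, then CellTiter-Glo luminescence is imaged after 10 min at room temperature.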
hNpr1 antagonist: Natriuretic polypeptide receptor (hNpr1) antagonism - Primary qHTS; Atrial natriuretic peptide receptor 1 (Homo sapiens), P16066; HEK293 hNpr1 GloSensor cGMP, ANP-stimulated luminescence; Potency, µM (titrated, usually from 46.3 µM), inactives show at the top dose activity change, negative = inhibition, usual class: inhibitors; hit rate 1.6% among 76,000; calls by dose curve; also: % is scaled to controls: 0 for no effect and ±100 for the full control effect; nearly all actives have a fitted effect of over 60% in size
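Compound pre-incubated 30 min at room temperature on GloSensor-loaded HEK293 cells stably carrying hNpr1 and the pGS-40F cGMP biosensor. Stimulation uses hNppA at 0.1 nM final; luminescence is taken at baseline and 20 min post-agonist.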
FLuc inh-1: Firefly luciferase inhibition profiling of diverse chemical library using quantitative high-throughput screening; Potency, µM (doses to about 115 µM), most hits filed as inhibitors; hit rate 2.5% among 76,000; purified P. pyralis luciferase, luminescence, biochemical; also: % is scaled to controls: 0 for no effect and ±100 for the full control effect; nearly all actives have a fitted effect of over 65% in size
Target sequence (P08659 whole entry, looked up): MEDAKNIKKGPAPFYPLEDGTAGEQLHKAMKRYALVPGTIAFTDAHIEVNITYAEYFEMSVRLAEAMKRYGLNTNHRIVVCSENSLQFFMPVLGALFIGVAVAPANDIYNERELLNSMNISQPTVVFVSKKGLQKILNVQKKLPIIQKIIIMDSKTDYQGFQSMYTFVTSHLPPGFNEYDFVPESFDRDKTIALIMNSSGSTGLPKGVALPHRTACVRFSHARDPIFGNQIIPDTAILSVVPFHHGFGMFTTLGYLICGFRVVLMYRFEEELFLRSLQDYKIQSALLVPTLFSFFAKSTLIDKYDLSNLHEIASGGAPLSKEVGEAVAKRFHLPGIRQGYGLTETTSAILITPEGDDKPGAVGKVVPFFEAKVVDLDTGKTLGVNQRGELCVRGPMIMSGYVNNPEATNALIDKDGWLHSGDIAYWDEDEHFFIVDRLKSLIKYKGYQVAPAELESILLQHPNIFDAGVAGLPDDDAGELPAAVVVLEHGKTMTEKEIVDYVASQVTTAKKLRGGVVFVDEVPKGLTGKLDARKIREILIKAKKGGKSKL
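Inhibitors were tested against purified firefly luciferase in a biochemical, low-substrate format (both substrates at 10uM) and luminescence measured with a CCD imager.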
FLuc SDR -ATP: Firefly luciferase (FLuc-C-HiBiT) SDR gain of signal screen - without ATP; Potency, µM (top dose mostly 32.7 µM), for inactives: top-dose activation (signal gain), actives largely listed as activators; shares compounds with FLuc inh-1; Purified FLuc-C-HiBiT, Nano-Glo HiBiT luminescence, no ATP; hit rate 7.8% among 1,300; also: nearly all actives have a fitted effect of over 55% in size
FLuc SDR ATP: Firefly luciferase (FLuc-C-HiBiT) SDR gain of signal screen - plus ATP. shares compounds with FLuc inh-1. purified FLuc-C-HiBiT + ATP, HiBiT complementation luminescence. Potency, µM (highest dose often 32.7 µM), for the others: at the highest dose activation (gain of signal), usual class: activators. hit rate 8.7% among 1,300;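 also: signal reports ligand binding via conformational change of the enzyme rather than luciferase catalysis; % of control where 0% means no effect; nearly all actives have a fitted effect of over 55% in size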
FLuc inh-2: Firefly luciferase (FLuc-C-HiBiT) enzymatic inhibition screen - Functional assay; shares compounds with FLuc inh-1; purified FLuc-C-HiBiT enzyme, luciferin luminescence; Potency, µM (titrated, usually from 32.7 µM), for inactives: top-dose activity change, negative = inhibition, most hits filed as inhibitors; hit rate 42% among 1,300; AID 1963320, 2024; also: % is scaled to controls: 0 for no effect and ±100 for the full control effect; nearly all actives have a fitted effect of over 70% in size
* marks the source's active call; other numbers are inactive results; i = inactive; ? = inconclusive; / = no result shown; [ ] = dose if it differs, or a comment. Rows were chosen to be rich in hits. Some 11% of all compounds tested hit in one or more screens of this group. Unless noted, calls follow the shape of the dose curve; as a rule, active = well fitted curve in the direction sought with a large enough effect; inconclusive = small, poorly fitted or top-dose-only effect, or another doubt; inactive = no such curve, though single readings can be large; an effect the other way counts as inactive or inconclusive. Potency is read from the fitted curve at half-maximal effect.

SMILES	HEK cytotox	NIH3T3 tox	hNpr1 antagonist	FLuc inh-1	FLuc SDR -ATP	FLuc SDR ATP	FLuc inh-2
COc1ccc(CC(=O)NC2CCN(CCn3nc4n(c3=O)CCCC4)C2)cc1 (stereo not given)	-1%	-19%	/	/	/	/	/
COc1ccc(NC(=O)N2CCc3c(C(=O)NCCN4CCCCCC4)cccc32)cc1	?	-23%	10µM*	1.6µM*	?	0.79µM*	0.56µM*
CC(NC(=O)c1ccc2nnc(Cc3ccco3)n2c1)c1ccc(F)cc1 (stereo not given)	i	-10%	/	/	/	/	/
CC(=O)N1CCN(C(=O)c2cc(-c3cccc(C(F)(F)F)c3)nc3c2cnn3C)CC1	-19%	?	/	/	/	/	/
COc1ccc(NC(=O)c2cc(-c3ccc(C(F)(F)F)cc3)nc3c2cnn3C)cc1OC	2%	-18%	/	/	/	/	/
COC1=C(C(=O)OCc2ccccc2)N(c2c(C)cccc2C)[S+](=O)([O-])c2ccccc21	?	-30%	/	/	/	/	/
CCn1ccc2sc(C)c(C(=O)NCc3ccc(F)cc3Cl)c2c1=O	-25%	0%	-2%	i	/	/	/
CCCc1nn2cc(-c3ccc(C)c(C)c3)nc2s1	/	/	/	/	?	?	0.62µM*
O=C(Nc1ccc(Cl)cc1)N1CCC(C(=O)N2CCC(N3CCCC3=O)CC2)CC1	0%	-16%	/	/	/	/	/
CC(=O)NCc1nnc2n1C(C(=O)Nc1ccc(C)cc1)CC2 (stereo not given)	i	-2%	/	/	/	/	/
C[S+](=O)([O-])CCn1ncc2cc(OCc3cccc(-c4ccc(F)cc4)c3)ccc21	?	?	25µM*	10µM*	13%[49.3 µM]	12%[49.3 µM]	?
CCOc1ccc(C(=O)N2CCCC(c3noc(COc4ccccc4)n3)C2)cc1 (stereo not given)	?	?	-5%	i	/	/	/
COc1ccccc1NC(=O)CN1C(=O)CC(c2ccc(C)c(C)c2)=Nc2ccccc21	/	/	/	/	19%	15%	?
COc1ccc(C(=O)N2CC(CNC(=O)N3CCCC3)C3(CCOCC3)C2)cc1F (stereo not given)	i	-10%	/	/	/	/	/
O=C(Nc1ccc2c(c1)OCCO2)N1CC(c2nc(CCOCC3CC3)no2)C1	?	-26%	2%	11µM*	21%	13%	?
COc1ccc(CN2CC(Oc3ccc(F)cc3F)C2)cc1	?	-25%[138 µM]	/	/	/	/	/
CNC(=O)c1onc(-c2ccc(Cl)cc2)c1[C@H](C)O	-32%[230 µM]	-36%[174 µM]	-9%[70.6 µM]	i	/	/	/
Cc1ccccc1-c1noc(-c2ccc(NC(C)c3cnn(C)c3)nc2)n1 (stereo not given)	32µM*	45µM*	7.9µM*	0.32µM*	?	?	0.99µM*
COc1ccc(Nc2ccnc(N3CCC(N[S+](C)(=O)[O-])CC3)n2)cc1	?	-27%	/	/	/	/	/
O=C(O)CCSc1nnc(-c2ccc(Cl)cc2Cl)o1	/	/	/	/	?	0.7µM*	0.5µM*
O=C(NC1CCCN(CCn2nc3n(c2=O)CCCC3)C1)c1ccc(Cl)cc1 (stereo not given)	?	-25%	/	/	/	/	/
CN1N=C(C(=O)N2CCOC(Cc3cccc4ccccc34)C2)CCC1=O (stereo not given)	-5%	?	3%	i	/	/	/
CCOc1ccc(-c2cc(CCCC(=O)NCCc3ccc(SC)cc3)no2)cc1	/	/	/	/	15%	?	3.1µM*
Nc1ncnc2c1ncn2[C@@H]1O[C@H](CO)[C@@H](O)[C@@H]1O	/	/	/	/	11%	11%	-9%
O=C(NCc1ccc(F)c(F)c1)c1ccc2nnc(C3CCCC3)n2c1	-28%	?	/	/	/	/	/
SMILES	HEK cytotox	NIH3T3 tox	hNpr1 antagonist	FLuc inh-1	FLuc SDR -ATP	FLuc SDR ATP	FLuc inh-2
Cc1ccc2sc(-c3ccc(N)cc3)nc2c1	/	/	/	/	3.1µM*	?	0.28µM*
Cc1cc(Cn2cc3c4c(cccc42)[C@H](CC(C)C)N[C@H](C(=O)NCc2cncn2C)C3)no1	?	-20%	2%	i	/	/	/
Cc1ccc(-c2nc(C(=O)N3CCN(c4ccccc4)CC3)no2)cc1	?	?	-2%	13µM*	26%	13%	?
c1ccc(CN2CCNc3cc(-c4cccnc4)ncc3C2)cc1	?	-23%[138 µM]	3%[70.6 µM]	i	/	/	/
Fc1ccc(-c2cnc([C@@H]3COCCN3Cc3ccncc3)[nH]2)cc1	-5%[172 µM]	?	-3%[70.6 µM]	i	/	/	/
Cc1ccccc1CN1CC[C@H](c2nc3ccc(F)cc3[nH]2)C1	35µM*	?	?	14µM*	12%[49.3 µM]	10%[49.3 µM]	?
O=C(c1cccc(Cl)c1)N1CCN(C(=O)c2nc3cccnc3n(C3CC3)c2=O)CC1	2%	-26%	/	/	/	/	/
Cn1cc(-c2cccc(COc3ccc4c(cnn4CC[S+](C)(=O)[O-])c3)c2)cn1	?	?	?	5.6µM*	25%[49.3 µM]	?	?
O=C(NCCC1CCCCC1)c1c[nH]c2ncccc12	71µM*	?	?	5.6µM*	?	18%[49.3 µM]	18µM*
O=C(Nc1cc(Cl)cc(Cl)c1)c1ccn2nccc2c1	-37%[172 µM]	?	-24%[70.6 µM]	14µM*	24%[49.3 µM]	17%[49.3 µM]	?
CCN1C(=O)CCc2cc(NC(=O)c3ccc(C(C)C)cc3)ccc21	?	?	?	3.5µM*	25%	14%	?
Cc1ccc(C(=O)N2CCCC(n3cc(-c4nc(C5CC5)no4)nn3)C2)s1 (stereo not given)	?	-27%	-8%	i	/	/	/
O=C(Nc1cccc(Cl)c1)c1cc(-c2ccc3c(c2)OCCO3)on1	/	/	/	/	?	?	0.62µM*
c1cncc(Nc2cc3c(cn2)CN(Cc2ccn[nH]2)CCN3)c1	/	/	/	/	21%[49.3 µM]	14%[49.3 µM]	?
O=C1NCCCc2[nH]c(-c3cc(-c4cccc(F)c4)no3)nc21	-34%	-29%	-29%	2.8µM*	?	?	7µM*
O=C(Cc1ccccc1Cl)Nc1cccc(-c2nnc3n2CCCC3)c1	-10%	-10%	2%	i	/	/	/
